# Paper PMC4336329 (PLoS ONE, 2015)
# In all, about 310,000 compounds went through this assay and about 14,000 (4.5%) showed an effect of 50% or more. Effects have a minus sign here. The sample as a whole holds a higher share of strong results than the screen did.
# Target: human ether-à-go-go-related gene (hERG) potassium channel (human, UniProt Q12809)
# Assay: primary screen, population patch clamp on CHO cells stably expressing hERG; higher = less effect of the substance
# 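Note: peak tail current of the secondary pulse compared with the same well before compound.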
# Chain of human ether-à-go-go-related gene (hERG) potassium channel (Q12809 whole entry, looked up): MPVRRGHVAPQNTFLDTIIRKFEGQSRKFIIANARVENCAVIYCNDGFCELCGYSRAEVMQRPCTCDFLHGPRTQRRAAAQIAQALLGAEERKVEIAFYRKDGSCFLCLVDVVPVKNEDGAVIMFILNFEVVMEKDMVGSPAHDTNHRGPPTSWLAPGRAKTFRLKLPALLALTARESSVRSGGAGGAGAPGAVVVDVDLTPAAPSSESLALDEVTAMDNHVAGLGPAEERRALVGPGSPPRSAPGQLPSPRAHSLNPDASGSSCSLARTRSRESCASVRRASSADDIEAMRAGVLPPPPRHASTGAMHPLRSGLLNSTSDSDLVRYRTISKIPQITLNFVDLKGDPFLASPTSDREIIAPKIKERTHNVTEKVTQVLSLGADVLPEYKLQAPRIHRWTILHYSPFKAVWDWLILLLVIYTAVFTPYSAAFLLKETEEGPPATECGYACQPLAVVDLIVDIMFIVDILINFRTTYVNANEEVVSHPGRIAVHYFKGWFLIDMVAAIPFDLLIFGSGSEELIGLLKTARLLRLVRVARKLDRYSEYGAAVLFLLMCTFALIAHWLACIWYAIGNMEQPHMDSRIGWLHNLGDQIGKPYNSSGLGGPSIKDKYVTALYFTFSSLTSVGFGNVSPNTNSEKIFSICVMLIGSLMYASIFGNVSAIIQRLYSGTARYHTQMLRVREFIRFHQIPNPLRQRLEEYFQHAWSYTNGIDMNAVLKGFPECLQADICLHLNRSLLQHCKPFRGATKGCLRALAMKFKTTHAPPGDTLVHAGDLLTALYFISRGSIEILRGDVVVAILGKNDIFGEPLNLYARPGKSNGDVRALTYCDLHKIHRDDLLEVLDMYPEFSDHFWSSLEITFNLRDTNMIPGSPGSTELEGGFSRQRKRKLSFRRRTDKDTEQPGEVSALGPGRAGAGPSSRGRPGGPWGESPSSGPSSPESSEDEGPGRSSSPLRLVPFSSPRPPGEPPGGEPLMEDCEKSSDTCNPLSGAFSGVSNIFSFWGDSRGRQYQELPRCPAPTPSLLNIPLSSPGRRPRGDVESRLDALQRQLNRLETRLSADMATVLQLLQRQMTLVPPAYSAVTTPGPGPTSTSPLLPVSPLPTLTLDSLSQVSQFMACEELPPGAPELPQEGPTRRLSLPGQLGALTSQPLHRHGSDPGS
row,SMILES,"hERG current change (%, negative = inhibition) at 10uM [%]"
1,Cc1ccc(Cl)cc1NC(=O)COC(=O)C1CCCCC1,7.48
2,O=C(Nc1cccnc1Cl)c1ccc(S(=O)(=O)N2CCCCCC2)cc1,-8.39
3,OCCC1CN(Cc2cc3c(cc2Cl)OCO3)CCN1C1CCCC1 (stereo not shown),-50.8
4,Cc1nc(N2CCN(S(=O)(=O)c3ccc(Br)cc3)CC2)c2c(C)c(C)sc2n1,-10.7
5,COc1ccc(-n2c(Cc3cccn3C)nnc2SCC(=O)Nc2cc(Cl)ccc2OC)cc1,-97.9
6,Cc1ccccc1Cn1c(=O)n(CCCC(=O)NCc2ccco2)c(=O)c2ccccc21,-15.5
7,CCN(CC)C(=O)C1CCCN(c2ccc([N+](=O)[O-])cc2/C=N/NC(=O)c2cccc([N+](=O)[O-])c2)C1 (stereo not shown),-55.3
8,Cc1cccc(NC(=O)c2c(O)c3ccccc3n(C)c2=O)c1,25.8
9,CCCC(c1nnnn1Cc1ccc(OC)cc1)N1CCN(C(=O)c2ccco2)CC1 (stereo not shown),-51.3
10,O=C(CN1CCCCC1)NNc1nc(-c2ccccc2)c2cc(Cl)ccc2n1,-58
11,CCN(CC)S(=O)(=O)c1cccc(NC(=O)COc2ccc(C#N)cc2OC)c1,-72.4
12,COC(=O)N/N=C(\C)c1ccc(Br)cc1,11.6
13,O=S(=O)(Nc1ccc(N2CCOCC2)cc1)c1ccc(F)cc1,4.3
14,Cc1ccc(S(=O)(=O)NCc2ccccc2C)cc1,11.6
15,OCCC#Cc1ccc(CN2CCN(CCc3ccccc3)C(CCO)C2)cc1 (stereo not shown),-20.7
16,O=C(CSc1ncnc2c1cnn2-c1ccc(Cl)cc1)NCc1ccc2c(c1)OCO2,13.7
17,CC(=O)Nc1ccc(NC(=O)C(C)N(C)CC(=O)Nc2ccccc2Br)cc1 (stereo not shown),8.29
18,O=C(COc1ccc(Cl)cc1)N1CCN(c2ncccn2)CC1,-9.42
19,COc1ccc([N+](=O)[O-])cc1NC(=O)Cn1ccc(C(F)(F)F)n1,13.3
20,COc1ccc(C(=O)C2CCN(C(=S)Nc3ccc(F)cc3)CC2)cc1,-46.9
21,CCOC(=O)C(Sc1ncn[nH]1)c1ccccc1 (stereo not shown),-3.76
22,CCOC(=O)N1CCN(C(=O)c2cc3c(=O)n4cccc(C)c4nc3s2)CC1,-9.84

row,SMILES,"hERG current change (%, negative = inhibition) at 10uM [%]"
1,O=C(CN1CCN(Cc2ccccc2)CC1)N/N=C/c1ccco1,-5.43
2,Cc1ccc(NC(=S)NNC(=O)c2ccc(N3CCOCC3)c([N+](=O)[O-])c2)cc1Cl,6.24
3,COc1cc(CCC(=O)Nc2ccc(C)c(S(=O)(=O)N3CCCCCC3)c2)cc(OC)c1OC,-6.5
4,c1ccc(CCNc2ncnc3sccc23)nc1,26.8
5,C=C(C)CCC(C)N1CCC(n2nccc2NC(=O)CCCc2ccccc2)CC1 (stereo not shown),-74.2
6,COC(=O)C1=C(C)N(C)C(=O)NC1c1ccccc1 (stereo not shown),-5.95
7,O=C(NCCC1CCCCN1S(=O)(=O)c1ccccc1)C(=O)Nc1ccc(F)cc1F (stereo not shown),2.67
8,O=c1c2c3c(sc2n(CCN2CCCCC2)c(=O)n1Cc1ccco1)CCCCC3,-69.1
9,Cc1cc(N2CCN(S(=O)(=O)c3ccccc3)CC2)c2ccccc2n1,-73.3
10,COCCNc1oc(-c2cccs2)nc1S(=O)(=O)c1ccc(C)cc1,-26.4
11,O=C1CN(C(=O)CSc2nc3ccccc3c(=O)n2CC2CCCO2)c2ccccc2N1 (stereo not shown),-31.3
12,COc1ccccc1/C=C/CN1CCC(Oc2ccc(C(=O)N3CCCC3)cc2)CC1,-24.3
13,Nc1ccc(-c2nc3ccc(N)cc3[nH]2)cc1,7.85
14,COCC(C)NC(=O)C(C)Oc1ccccc1 (stereo not shown),12
15,Cc1ccccc1NC(=O)CN1C(=O)S/C(=C\c2ccc(-c3cccc(C(=O)O)c3C)o2)C1=O,23.7
16,c1ccc(Cn2c(SCc3nc4ccccc4s3)nnc2-c2ccco2)cc1,-34.1
17,CCOc1ccc(NC(=O)C2CCCN(c3c(CC)c(C)nc4ncnn34)C2)cc1 (stereo not shown),-65.8
18,c1ccc(-c2oc3ncnc(NCCCN4CCOCC4)c3c2-c2ccccc2)cc1,-87.1
19,CSc1ccccc1OCc1cc(C(=O)N2CCN(C)C(c3ccccc3)C2)no1 (stereo not shown),-5.98
20,Cc1ccccc1Cn1nc(C)c(NC(=O)c2nc3n(n2)C(C(F)F)CC(C)N3)c1C (stereo not shown),0.0862
21,Cc1ccc(Cn2c(C)c3cnn(CC(=O)NC4CCCC4)c(=O)c3c2C)cc1,7.2
